38 compounds from PubChem BioAssay (NCATS) can be followed below.

SMILES strings stand for the structures. Records with an inconclusive call do not appear. Entries that show only a call come without a potency. Activity calls are given as the source filed them. Calls follow the shape of the dose curve; as a rule, active = well fitted inhibition curve with a large enough effect; inconclusive = small, poorly fitted or top-dose-only effect; inactive = flat fitted curve, though single readings scatter.
Potency is read from the fitted curve at half-maximal effect.

The subject of the first experiment is FAB9. Nature of the experiment: qHTS profiling for inhibitors of Plasmodium falciparum proliferation (AID 504749). Also: nearly all actives have a fitted effect of over 60% in size. To be noted: P. falciparum in erythrocytes, SYBR Green DNA, 72 h; series mostly up to 28.7 µM. Summed up:
(§1)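 SYBR Green fluorescence of parasite DNA, read after lysis and overnight dark incubation, measured growth over 72 h in erythrocyte culture at 0.3% parasitemia and 2.5% hematocrit. Data normalised to DMSO and 0.29 uM artemisinin, with plate-drift correction.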
Turning to `COc1cc(O)c(C(=O)c2ccccc2)cc1S(=O)(=O)O`, the Potency entry was “inactive”.
For the compound `CCN(CC)CCOC(=O)C1(c2ccccc2)CCCC1`, the Potency entry was “inactive”.
With `CCC(CC)(CC(=O)Nc1cccc(/C=C/c2nc(C3CCC3)cs2)c1)C(=O)O`, the Potency entry is “inactive”.
For `CN1CCN(C2=Nc3cc(F)ccc3Cc3ccccc32)CC1`, the Potency entry is “inactive”.
On the same count and under the same terms, the entry for `COc1ccc(C(=O)c2ccccc2)c(O)c1` is “inactive”.
Consider `COc1ccc(C(=O)c2ccccc2O)c(O)c1`, for which the Potency entry is “inactive”.
In the case of `NCc1ccccc1Sc1ccccc1CO`, the Potency result was “inactive”.
Consider `C#C[C@]1(OC(C)=O)CC[C@H]2[C@@H]3CCC4=C/C(=N/O)CC[C@@H]4[C@H]3CC[C@@]21CC`, for which the Potency entry was “inactive”.
Take `CN(C)CCN1C(=O)c2ccccc2N(C)c2ccccc21`: the Potency result is “inactive”.
As to `COc1cc([C@H]2Oc3cc([C@H]4Oc5cc(O)cc(O)c5C(=O)[C@@H]4O)ccc3O[C@@H]2CO)ccc1O`, the Potency result is “inactive”.
In the case of `O=[N+]([O-])c1cccc(S(=O)(=O)NCCNS(=O)(=O)c2cccc([N+](=O)[O-])c2)c1`, the Potency entry is “inactive”.
In the case of `Cc1ncc(CO)c(C=O)c1O`, the Potency result is “inactive”.
On to `CC(C)[N+](C)(C)CC(O)COc1cccc2ccccc12` (stereo unspecified), for which the Potency is 7.94 µM (active).
With `CC(=O)O[C@H]1C[C@@H]2CC[C@@H]3[C@H](CC[C@@]4(C)[C@H]3C[C@H]([N+]3(C)CCCCC3)[C@@H]4OC(C)=O)[C@@]2(C)C[C@@H]1N1CCCCC1`, the Potency result was “inactive”.
As for `CCNC(=O)NCc1cccc(Cl)c1`, the Potency entry was “inactive”.
Regarding `CCOc1ccccc1OCCN[C@H](C)Cc1ccc(OC)c(S(N)(=O)=O)c1`, the Potency entry is “inactive”.
As for `Oc1ccc(Cl)cc1Cc1cc(Cl)ccc1O`, the Potency result was “inactive”.
As for `CC(=O)O[C@]1(C(C)=O)CC[C@H]2[C@@H]3C=C(Cl)C4=CC(=O)CC[C@]4(C)[C@H]3CC[C@@]21C`, the Potency result was “inactive”.
Regarding `CCOC(=O)Nc1ccc2c(c1)N(C(=O)CCN1CCOCC1)c1ccccc1S2`, the Potency entry was “inactive”.
Same read-out and setting: the entry for `CC[N+](C)(CC)CCOC(=O)C(O)(c1ccccc1)C1CCCCC1` (stereo unspecified) is “inactive”; for `CC(C)=CCOc1ccc(/C=C/C(=O)c2ccc(OCC=C(C)C)cc2OCC(=O)O)cc1` it is “inactive”.
Take `O=C(CN1CCN(Cc2ccc3c(c2)OCO3)CC1)N1c2ccccc2Sc2ccccc21`: the Potency result is “inactive”.
For `CCC(C(=O)OCCOCCN(CC)CC)c1ccccc1` (stereo unspecified), the Potency result is “inactive”.
Take `O=C(NC1CCN(CCc2c[nH]c3ccccc23)CC1)c1ccccc1`: the Potency entry was “inactive”.
Take `NC(=O)C1(N2CCCCC2)CCN(CCCC(=O)c2ccc(F)cc2)CC1`: the Potency entry was “inactive”.
Regarding `CN1CCN(C2=Nc3ccccc3Sc3ccc(Cl)cc32)CC1`, the Potency entry was “inactive”.
For `O=S(c1cc(Cl)cc(Cl)c1O)c1cc(Cl)cc(Cl)c1O`, the Potency was 0.0224 µM (active).
Take `CCCCCCCCCCCCOCCOCCOCCOCCOCCOCCOCCOCCOCCO`: the Potency result was “inactive”.
As for `CN1CCC(OC(c2ccccc2)c2ccccc2)CC1`, the Potency result was “inactive”.
Still for that read-out and setting: the same measure for `COC(=O)C(c1ccccc1Cl)N1CCc2sccc2C1` (stereo unspecified): “inactive”; for `Cc1cc2c(OCC(CNC(C)(C)C)OC(=O)c3ccccc3)cccc2[nH]1` (stereo unspecified): “inactive”; for `Cc1cccc(C)c1NC(=O)CN1CCCCCC1`: “inactive”.
Same read-out and setting: the entry for `CC(=O)NCCCCCC(=O)O` is “inactive”; for `CCc1ccc(C(=O)C(C)CN2CCCCC2)cc1` (stereo unspecified) it is “inactive”.
The same measure, in the same setting: the entry for `CN(C)CCOC(c1ccc(Cl)cc1)c1ccccn1` (stereo unspecified) is “inactive”.
In the case of `COc1ccc2c(c1)c1c3n2CCN(C)C3=NCC1`, the Potency result was “inactive”.
In the case of `CO[C@]12C[C@@H](COC(=O)c3cncc(Br)c3)CN(C)[C@@H]1Cc1cn(C)c3cccc2c13`, the Potency result was “inactive”.

The next experiment relates to GB4. The description is as above. The settings on record: P. falciparum in erythrocytes, SYBR Green DNA, 72 h; series mostly up to 28.7 µM. Summed up: as §1
With `CCC(CC)(CC(=O)Nc1cccc(/C=C/c2nc(C3CCC3)cs2)c1)C(=O)O`, the Potency entry is “inactive”.
As to `C#C[C@]1(OC(C)=O)CC[C@H]2[C@@H]3CCC4=C/C(=N/O)CC[C@@H]4[C@H]3CC[C@@]21CC`, the Potency result was “inactive”.
As to `CN(C)CCN1C(=O)c2ccccc2N(C)c2ccccc21`, the Potency is 9.53 µM (active).
Same read-out and setting: the entry for `CCNC(=O)NCc1cccc(Cl)c1` is “inactive”; for `CCOC(=O)Nc1ccc2c(c1)N(C(=O)CCN1CCOCC1)c1ccccc1S2` it is “inactive”.
The same measure, in the same setting: the same measure for `O=C(CN1CCN(Cc2ccc3c(c2)OCO3)CC1)N1c2ccccc2Sc2ccccc21`: 12 µM (active).
For `Cc1cc2c(OCC(CNC(C)(C)C)OC(=O)c3ccccc3)cccc2[nH]1` (stereo unspecified), the Potency was 10.7 µM (active).
On to `CC(=O)NCCCCCC(=O)O`, for which the Potency entry is “inactive”.
For `CCc1ccc(C(=O)C(C)CN2CCCCC2)cc1` (stereo unspecified), the Potency result was “inactive”.
Turning to `COc1ccc2c(c1)c1c3n2CCN(C)C3=NCC1`, the Potency entry is “inactive”.

The test system of a further experiment is HB3. The experiment is described as above. To be noted: P. falciparum in erythrocytes, SYBR Green DNA, 72 h; series mostly up to 28.7 µM. Summed up: as §1
With `CCN(CC)CCOC(=O)C1(c2ccccc2)CCCC1`, the Potency result is “inactive”.
On to `CCC(CC)(CC(=O)Nc1cccc(/C=C/c2nc(C3CCC3)cs2)c1)C(=O)O`, for which the Potency entry was “inactive”.
As to `CN1CCN(C2=Nc3cc(F)ccc3Cc3ccccc32)CC1`, the Potency entry is “inactive”.
As to `COc1ccc(C(=O)c2ccccc2)c(O)c1`, the Potency was 10 µM (active).
Consider `COc1ccc(C(=O)c2ccccc2O)c(O)c1`, for which the Potency entry was “inactive”.
Still for that read-out and setting: the same measure for `NCc1ccccc1Sc1ccccc1CO`: “inactive”.
On the same count and under the same terms, the entry for `C#C[C@]1(OC(C)=O)CC[C@H]2[C@@H]3CCC4=C/C(=N/O)CC[C@@H]4[C@H]3CC[C@@]21CC` is “inactive”; for `CN(C)CCN1C(=O)c2ccccc2N(C)c2ccccc21` it is “inactive”; for `COc1cc([C@H]2Oc3cc([C@H]4Oc5cc(O)cc(O)c5C(=O)[C@@H]4O)ccc3O[C@@H]2CO)ccc1O` it is “inactive”.
With `O=[N+]([O-])c1cccc(S(=O)(=O)NCCNS(=O)(=O)c2cccc([N+](=O)[O-])c2)c1`, the Potency result is “inactive”.
With `Cc1ncc(CO)c(C=O)c1O`, the Potency entry is “inactive”.
Still for that read-out and setting: the figure for `O=C(O)CCc1nc2ccccc2[nH]1` is 0.0089 µM (active); for `CCNC(=O)NCc1cccc(Cl)c1` it is “inactive”; for `CCOc1ccccc1OCCN[C@H](C)Cc1ccc(OC)c(S(N)(=O)=O)c1` it is “inactive”.
Regarding `Oc1ccc(Cl)cc1Cc1cc(Cl)ccc1O`, the Potency result was “inactive”.
For the compound `CCOC(=O)Nc1ccc2c(c1)N(C(=O)CCN1CCOCC1)c1ccccc1S2`, the Potency result was “inactive”.
Same read-out and setting: the same measure for `CC(C)=CCOc1ccc(/C=C/C(=O)c2ccc(OCC=C(C)C)cc2OCC(=O)O)cc1`: “inactive”; for `CCC(C(=O)OCCOCCN(CC)CC)c1ccccc1` (stereo unspecified): “inactive”.
As to `O=C(NC1CCN(CCc2c[nH]c3ccccc23)CC1)c1ccccc1`, the Potency result is “inactive”.
Turning to `NC(=O)C1(N2CCCCC2)CCN(CCCC(=O)c2ccc(F)cc2)CC1`, the Potency result is “inactive”.
As for `CN1CCN(C2=Nc3ccccc3Sc3ccc(Cl)cc32)CC1`, the Potency result was “inactive”.
Consider `O=S(c1cc(Cl)cc(Cl)c1O)c1cc(Cl)cc(Cl)c1O`, for which the Potency is 0.0032 µM (active).
As to `CN1CCC(OC(c2ccccc2)c2ccccc2)CC1`, the Potency entry is “inactive”.
On to `Cc1cccc(C)c1NC(=O)CN1CCCCCC1`, for which the Potency entry is “inactive”.
Regarding `CC(=O)NCCCCCC(=O)O`, the Potency entry is “inactive”.
Turning to `CCc1ccc(C(=O)C(C)CN2CCCCC2)cc1` (stereo unspecified), the Potency entry was “inactive”.
Same read-out and setting: the same measure for `CN(C)CCOC(c1ccc(Cl)cc1)c1ccccn1` (stereo unspecified): “inactive”; for `COc1ccc2c(c1)c1c3n2CCN(C)C3=NCC1`: “inactive”; for `CO[C@]12C[C@@H](COC(=O)c3cncc(Br)c3)CN(C)[C@@H]1Cc1cn(C)c3cccc2c13`: “inactive”.
